# Laboratory results published in ChEMBL document CHEMBL3988442, “University of Dundee, Small-Polar-MMV Screening Library” (2021).
# Screen size: about 48,000 compounds; about 13,000 (27%) showed an effect of 50% or more. Some of the results follow.
# Test system: Wolbachia pipientis
# Assay: Anti-Wolbachia Cell-Based Screen
# Format: functional
# Set-up: scale not given: in the data most compounds retested in dose-response had high values
# Conditions: 5 µM
row,Compound,Percent Effect
1,O=C(NCC1CCCO1)c1cc(-c2cccnc2)c2cnccc2n1 (configuration not stated),70.74%
2,CC1(C)CN(Cc2csc(CS(C)(=O)=O)n2)Cc2ccccc21,-1.783%
3,CC(C)S(=O)(=O)CC(=O)N1CCCC(n2ccnc2)C1 (configuration not stated),0.06667%
4,Cc1nn(C)c(N(C)C)c1CNCc1cccc(Cn2cccn2)c1,3.492%
5,COc1cccc(-c2n[nH]c3c2CN(C(=O)c2cc(C)n(C)n2)CC3)c1,-0.6407%
6,CC(C)c1nc(CN(C)C2CCCN(c3cccnn3)C2)no1 (configuration not stated),109.3%
7,COc1ccc(-c2noc(CN3CC(n4cccn4)C3)n2)c(OC)c1,7.442%
8,CCC(NC(=O)c1ccco1)c1nc(C(F)(F)F)cs1 (configuration not stated),-6.981%
9,COCCCNC(=O)C(C)n1nc(-c2ccco2)cc(N)c1=O (configuration not stated),133.4%
10,Cc1nc(C)n(CC2CN(Cc3cccc(C#N)c3)CCO2)n1 (configuration not stated),2.978%
11,Cc1ccc(NC(=O)NC(C)C(=O)N2CCS(=O)(=O)CC2)cc1 (configuration not stated),-2.937%
12,NC(=O)COc1ccc(CN2CC[C@@]3(O)CCCC[C@H]3C2)cc1Cl,11.68%
13,CC(=O)Nc1ccc(Cl)c(C(=O)N(C)C(C)c2ccon2)c1 (configuration not stated),2.031%
14,c1ccc(C(CC2CN(Cc3c[nH]cn3)CCO2)c2ccccc2)cc1 (configuration not stated),106.4%
15,CSc1ccc(C(=O)N(c2ccc(F)cn2)C2CCOCC2)o1,4.022%
16,Cc1ccccc1CC1(CO)CCCN(c2ncnc3sccc23)C1 (configuration not stated),23.07%
17,Cc1cc(C)c(CNC(=O)NCc2nnc3n2CCC3)c(=O)[nH]1,8.689%
18,CCC(C)n1cnc(S(=O)(=O)N(C)c2cccnc2N(C)C)c1 (configuration not stated),2.284%
19,COCCN1CCc2cc(C(=O)O)c(-c3ccoc3)nc2CC1.O=C(O)C(F)(F)F.O=C(O)C(F)(F)F,-9.804%
20,Cc1cc(CN(C)C2CCN(c3cccc(-c4cscn4)c3)CC2)on1,-19.07%
21,Cc1nn(C)c(N(C)C)c1CNC(C)COc1ccc(F)cc1 (configuration not stated),102.4%
22,Cc1cncc(C(=O)N2CCNCC2C(=O)NCc2ccncc2)c1 (configuration not stated),-0.08971%
23,COc1cccc(CNCc2nnc3n2CC(C(F)(F)F)CC3)c1 (configuration not stated),-16.12%
24,O=C(c1ccnnc1)N1CCCn2nnc(COCC3CC3)c2C1,-17.91%
25,O=C(NCCOCCO)c1cnc(-c2ccccc2)nc1O,-4.282%
26,c1ncn(Cc2nnc(C3CCN(C4CCOCC4)CC3)n2C2CC2)n1,-14.43%

row,Compound,Percent Effect
1,COCCN1C(=O)CC[C@]12CC[C@@H](NC(=O)c1cc(C)on1)CC2,-11.81%
2,O=C(Nc1ncc[nH]1)c1cc(-c2cccnc2)n[nH]1,118.3%
3,CC(N)C(=O)N1CCC(Oc2cccc(C(F)(F)F)c2)CC1 (configuration not stated),-15.39%
4,CCNc1nc(C)c(C(=O)N(C)Cc2nc(-c3ccncc3)no2)s1,-39.74%
5,O=C(c1ccc(F)c(Cl)c1)N1C[C@@H]2CC[C@H](C1)N(Cc1ccccc1)C2,2.522%
6,COC[C@@]12CCO[C@@H]1CCN(C(=O)COc1ccccc1OC)C2,3.153%
7,Cc1ccc(NC2CCN(C(=O)CCNc3ncccn3)CC2)nn1,111.7%
8,Cc1cc(NC(=O)c2nc(N3CCCC3)ncc2Cl)nc(C(C)C)n1,-9.396%
9,COc1ccc(C(=O)N2CCCC3(CCCC(=O)N3C)C2)cc1 (configuration not stated),91.19%
10,CCOCc1nc2c(c(NC(CC)c3ccncc3)n1)CCNCC2 (configuration not stated),-23.76%
11,Cc1nnc(SCCCNC(=O)c2ccc3c(c2)OCO3)s1,-1.096%
12,CC(=O)N1CCC1c1cc(NC2CCOCC2)nc(C)n1 (configuration not stated),79.3%
13,CN1C(Cn2cccn2)C[C@@H]2CN(Cc3nccs3)CC[C@@H]21 (some centres not stated),108%
14,NCC1CN(C(=O)c2cccc(-n3cccn3)c2)CCO1 (configuration not stated),12.21%
15,CC(=O)N1CCCN(Cc2ccon2)c2ccccc21,1.908%
16,CN1C(=O)CCCC12CCCN(Cc1nccs1)C2.O=C(O)C(F)(F)F (configuration not stated),-2.009%
17,COC(=O)c1cc(CN2CCC(c3noc(C)n3)CC2)c(C)s1,83.77%
18,CN1CCCC(Cc2cc(N(C)C)ncn2)C1 (configuration not stated),94.81%
19,CCc1c(C(=O)N2CCC3(CCCN(CCO)C3=O)C2)csc1C (configuration not stated),7.73%
20,CN(Cc1ccco1)Cc1cncc2c1CCN(S(C)(=O)=O)C2.Cl.Cl,114%
21,CCN(CC)C(=O)N1CCN(C(=O)C2CCCc3[nH]ncc32)CC1 (configuration not stated),-7.717%
22,Cc1ccc(NC(=O)N2CCOC(C)C2)cc1Cl (configuration not stated),8.105%
23,Cl.Cl.O=C(CN1CCN(CC(O)C2CC2)CC1)NCc1ccccc1 (configuration not stated),118.5%
24,CCn1ccnc1CN1CCCC1Cn1cc(C)cn1 (configuration not stated),134.6%
25,Cc1noc(C)c1CN(C)c1nccc(C(F)(F)F)n1,-2.519%
26,CC(=O)c1cccc(NS(=O)(=O)c2cc(C)c(C(=O)O)s2)c1,6.094%

row,Compound,Percent Effect
1,Cc1nc(-c2nc(C(=O)N(C)C)c3ccccn23)cn1C(C)C,84.92%
2,N#Cc1ccc(CN2CCN(C(=O)c3cc(C4CC4)[nH]n3)CC2)cc1,-3.632%
3,Cc1cc(Nc2ccc3c(c2)CC(=O)N3)nc(C(C)C)n1,5.406%
4,O=C1O[C@@H]2CN(Cc3ccccc3F)C[C@@H]2N1CCCN1CCOCC1,2.415%
5,O=C(Nc1ccccc1)C1CN(Cc2ccsc2)CC12CCOCC2.O=C(O)C(F)(F)F (configuration not stated),4.234%
6,Cc1cccc2[nH]c(C3CCN(C(=O)c4cnc(O)cc4O)CC3)nc12,-25%
7,COCCN1C(=O)C2(CCC(C(=O)Nc3ccc(F)cc3)CC2)N=C1C (configuration not stated),17.41%
8,CCC1(CNCc2ncc[nH]2)CCCC1,-14.89%
9,CS(=O)(=O)NCc1cc(=O)n2c(n1)CN(CC1CC1)CCC2.O=C(O)C(F)(F)F,110.4%
10,O=C(CSCC1CC1)N1CCc2[nH]nc(COc3ccccc3)c2C1,108.9%
11,Cn1cnc2cc(C(=O)N3CCN(CCO)[C@@H]4CS(=O)(=O)C[C@@H]43)ccc21,-4.245%
12,Cc1ccc(N2CCCC(NCC(=O)NC(C3CC3)C3CC3)C2)nn1 (configuration not stated),84.95%
13,CCOCC1CN(S(=O)(=O)CC)Cc2nn(C)cc21 (configuration not stated),-1.442%
14,CN(CCc1ccccn1)C(=O)c1cn2c(n1)CNCC2,-0.4774%
15,CCOC1CC2(CCN(C(=O)COC)CC2)c2cc(F)ccc21 (configuration not stated),-4.976%
16,O=C(NCc1cnc2n1CCN(Cc1ccsc1)CC2)C1CCC1.O=C(O)C(F)(F)F,-9.045%
17,CC(C)C(C(=O)N1CCCN(Cc2nccn2C)CC1)N1CCCC1 (configuration not stated),74.16%
18,O=S(=O)(Cc1ccccc1)NCc1ccco1,0.9463%
19,Oc1cc(CCC2CCCCN2)cc(-c2ccncc2)c1 (configuration not stated),23.52%
20,COc1ccccc1CN1C(=O)O[C@@H]2CN(c3nccs3)C[C@@H]21,-9.448%
21,Cc1ccc([C@@H]2CN(S(=O)(=O)c3ccccc3)C[C@H]2N(C)C)cc1,-8.566%
22,Cl.O=C(CN1CCC[C@H]1C(=O)O)NCCOc1cccc(Cl)c1,-9.308%
23,CN1C(=O)[C@H]2CC[C@@H]1CN(c1ncnc3ccsc13)C2,78.97%
24,CCN(C)c1ccc(CNC(=O)c2ccc(NC(N)=O)cc2)cc1F,-59.71%
25,Cc1ccn(-c2cncc(C(N)=O)c2)n1,-45.7%
26,Cc1ccc(C)c(-n2nnnc2SCN2CCCCC2=O)c1,-6.055%

row,Compound,Percent Effect
1,Cc1ccc(CC(=O)N2CCCC(c3nc(C)cs3)C2)cn1 (configuration not stated),-6.398%
2,O=C1CN(Cc2cn(CC3CCCN(C4CCSCC4)C3)nn2)CCN1 (configuration not stated),-21.26%
3,CNC(=O)CN(C)C(=O)c1ccc(-c2nc(C)cs2)cc1,115.5%
4,Cc1ccc(N2N=C(C(=O)N(C)Cc3ccco3)NCC2=O)cc1,2.373%
5,Cn1c(Cn2ncc(N3CCCC3)cc2=O)nc2ccccc21,114.5%
6,O=C(CC1CC1)N1CCN(Cc2ccncc2)c2ncccc2C1.O=C(O)C(F)(F)F.O=C(O)C(F)(F)F,106.6%
7,Cn1c(Cn2ccnc2)nnc1C1CCN(C(=O)C2(C)CC2)CC1,6.343%
8,COCC(=O)Nc1ccc(-c2noc([C@@H]3CCCN3C)n2)cn1,-1.727%
9,COCc1nnc(C(=O)N2CC(N3CCCCC3)C2)o1,110.5%
10,CC(C)CN1CC[C@@H]2[C@@H]1CCN2S(=O)(=O)c1cn(C)cn1.O=C(O)C(F)(F)F,9.969%
11,CC(C)(C)NC(=O)NC(=O)CNC(C)(C)c1ccc2c(c1)OCCO2,3.102%
12,Cc1c(CS(C)(=O)=O)cccc1NCC1CCCCC1,1.975%
13,O=C(NC1CCc2[nH]c(=O)ccc2C1)C1CCOCC1 (configuration not stated),-2.009%
14,Fc1ccccc1-c1cccc(C2CCCN(C3CCOCC3)C2)n1 (configuration not stated),71.52%
15,COc1ccccc1C(=O)NCC(c1cccn1C)N1CCOCC1 (configuration not stated),102.1%
16,CCCc1nc(CNCC2CCCN2c2cccnn2)no1 (configuration not stated),124.8%
17,O=C(c1cncc(N2CCC3(CCNCC3)CC2)n1)N1CCCC1,1.429%
18,CN1CCN([C@@H]2CCN(Cc3ccc4cc(F)ccc4n3)C[C@H]2O)CC1,-21.32%
19,CN(C)C(=O)N1CCN(C(=O)C(c2ccccc2F)N(C)C)CC1 (configuration not stated),0.4283%
20,CCN1C[C@@H]2CN(C(=O)NCc3ccccc3)CCC[C@]2(C(=O)O)C1.O=C(O)C(F)(F)F,-6.91%
21,O=C(c1ccc(O)c(Cl)c1)N(Cc1ccncc1)C1CC1,5.687%
22,CC(C)(C)C(O)CCNC(=O)c1ccc(F)cc1Cl (configuration not stated),15.76%
23,O=C(c1ccoc1)N1CCC2(CC1)COC(COCc1ccccn1)C2 (configuration not stated),4.399%
24,CC(C)c1noc(CCC(=O)NCC2CCOC2)n1 (configuration not stated),7.119%
